This is one part of a sample in which hits are shown more often than they occur.
Cruzain noTriton = qHTS Assay for Promiscuous and Specific Inhibitors of Cruzain (without detergent) | purified cruzain, Z-FR-AMC fluorescence, no detergent | Potency, µM, most hits filed as inhibitors | AID 1476, 2009 | 200,000 tested, 2.3% active | Cruzipain (Trypanosoma cruzi), P25779; note: nearly all actives have a fitted effect of over 40% in size
Target sequence (P25779 123-467 limits assumed): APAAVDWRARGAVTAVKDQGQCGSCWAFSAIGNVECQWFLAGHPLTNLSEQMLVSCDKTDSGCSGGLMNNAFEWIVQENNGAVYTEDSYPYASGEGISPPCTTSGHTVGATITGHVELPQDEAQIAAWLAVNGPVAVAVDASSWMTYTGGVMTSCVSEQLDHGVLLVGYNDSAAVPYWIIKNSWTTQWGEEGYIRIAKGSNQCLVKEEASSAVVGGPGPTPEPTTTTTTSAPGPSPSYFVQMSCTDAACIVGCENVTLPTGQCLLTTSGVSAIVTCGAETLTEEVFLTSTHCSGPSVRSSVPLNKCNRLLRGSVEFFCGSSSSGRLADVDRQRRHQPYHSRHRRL
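Detergent-free condition (0.00005% Triton X-100) in acetate buffer pH 5.5 with DTT. 1.5 nM enzyme and compound were pre-mixed 15 min, then 2 uM Z-FR-AMC substrate added; reaction progress from fluorescence change between first and third reads (60 s).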
NS1 function inh = qHTS Assay for Inhibitors of Influenza NS1 Protein Function; Potency, µM (highest dose often 46.1 µM); 270,000 tested, 0.4% active; calls by dose curve; note: actives are rising curves; nearly all actives have a fitted effect of over 50% in size
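S. cerevisiae expressing influenza A NS1, grown in glucose, washed, then diluted 1:100 into pH 6.0 -URA galactose medium with 23 nl compound. Growth recovery read as OD600; NS1-free strain serves as control.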
Cruzain Triton = qHTS Assay for Promiscuous and Specific Inhibitors of Cruzain (with detergent); Cruzipain (Trypanosoma cruzi), P25779; purified cruzain, Z-FR-AMC fluorescence, 0.01% Triton; 200,000 tested, 0.43% active; Potency, µM, usual class: inhibitors; note: nearly all actives have a fitted effect of over 40% in size
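Detergent-containing run (0.01% Triton X-100) in acetate buffer pH 5.5 with 5 mM DTT: enzyme at 1.5 nM final, 15 min compound preincubation at room temperature, then 2 uM Z-FR-AMC substrate. Activity taken as 60 s fluorescence increase at 360/450 nm.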
Numbers stand for hits; n = inactive; u = inconclusive; x = not tested or not shown; ! = a repeat was not active. Unless noted, calls come from the whole dose curve; as a rule, active = well fitted curve in the direction sought with a large enough effect; inconclusive = small, poorly fitted or top-dose-only effect, or another doubt; inactive = no such curve, though single readings can be large; an effect the other way counts as inactive or inconclusive.

SMILES	Cruzain noTriton	NS1 function inh	Cruzain Triton
O=C(Nc1cccc(-c2nc3ccccc3o2)c1)c1ccc(-c2ccc(Br)cc2)o1	u	x	n
CCCCNC(=O)CSc1nc2ccccc2c(=O)n1Cc1ccc2c(c1)OCO2	20µM	n	n
CCSc1nc2ccccc2n1C(=O)Oc1ccccc1	n	n	n
Cc1ccc(C(C)C)c(OCC(=O)N2CCC(c3nc4ccccc4o3)CC2)c1	u	x	n
NC[C@@H](CC(=O)O)c1ccc(Cl)cc1	n	x	n
O=C(Nc1cccc(NC(=O)c2ccc(-c3ccc(Br)cc3)o2)c1)c1ccco1	32µM	n	n
CSc1ccc(CNCc2ccco2)cc1	x	n	x
CCOC(=O)C1=C(C)N(c2ccccc2)C(=O)/C1=C\c1ccco1	n	n	n
O=C(COC(=O)c1c2c(nc3ccccc13)CCCC2)Nc1ccc2c(c1)OCO2	25.1µM	n	n
N#C/C(=C\N1CCN(Cc2ccc3c(c2)OCO3)CC1)c1nc2ccccc2s1	31.6µM	n	n
COc1cc(/C=N/NC(=O)CCc2c(C)n[nH]c2C)ccc1O	n	n	n
Cc1cccc(C2=NN(c3ccccc3)[C@H](CO)[C@H]2C)c1	35.5µM	x	n
COc1cc2ccccc2cc1C(=O)Nc1ccccc1N1CCN(S(C)(=O)=O)CC1	25µM	u	n
O=c1oc2ccccc2cc1-c1csc(NN=C2CCCC2)n1	n	n	n
Brc1cccc(-c2nnc3sc(CNC4CCCC4)cn23)c1	n	n	n
Cc1ccc(NC(=O)c2nc[nH]c2C(=O)Nc2ccc(C)cc2)cc1	7.94µM	n	n
NNC(=O)CNc1cccc(Br)c1	n	n	n
CCc1nnc(NC(=O)Cn2ccc(C(F)(F)F)n2)s1	n	n	n
O=C1C=CC(=O)c2c(O)cccc21	7.9µM	x	n
O=C(/C=C/c1ccccc1)NC(NC(=S)Nc1cccc(Cl)c1)C(Cl)(Cl)Cl (stereo not given)	u	n	n
N#Cc1c(N)n(-c2cccc(C(=O)O)c2)c2nc3ccccc3nc12	x	n	x
O=C(Nc1ccc(Br)cn1)c1cccc(-c2cc3ccccc3oc2=O)c1	u	n	n
N#CC(=C1CCCC1)c1nc(-c2ccccc2O)cs1	u	n	n
CCOC(=O)c1c(NC(=O)c2cc(C(C)C)on2)sc(C)c1C	n	x	n
CCOC(=O)C1=C(C)NC(=S)NC1c1ccc(-c2ccc(Cl)cc2)o1 (stereo not given)	u	n	n
SMILES	Cruzain noTriton	NS1 function inh	Cruzain Triton
O=C(COC(=O)CCN1C(=O)C2CC=CCC2C1=O)NCCc1ccccc1 (stereo not given)	x	n	x
O=C(Nc1ccc(N2CCCC2)cc1)c1cccc(F)c1	u	n	n
COc1ccccc1Nc1ncnc2sccc12	x	n	x
O=C(CNC(=O)c1ccccc1F)OCC(=O)N1CCCc2ccccc21	10µM	n	10µM
O=C(COC(=O)CNC(=O)c1ccccc1F)NCCC1=CCCCC1	10µM	n	14.1µM
O=C(Nc1ccc(N2CCCC2)cc1)c1ccc([N+](=O)[O-])cc1Cl	10µM	n	n
O=C(Nc1ccc(N2CCCC2)cc1)c1ccc2ccccc2c1	16µM	u	n
CC1=C(C(=O)OCc2ccccc2)C(c2cccc(Cl)c2Cl)CC(=O)N1 (stereo not given)	n	x	n
CCOc1ccc(C2Nc3ccc4ccccc4c3-c3c2c(=O)oc2ccccc32)cc1 (stereo not given)	7.94µM	n	n
COC(=O)C1=C(C)NC(=S)NC1c1ccc(-c2cccc(Cl)c2)o1 (stereo not given)	25.1µM	n	n
COc1ccc(Cl)cc1N(C(C)C(=O)O)S(C)(=O)=O (stereo not given)	x	n	x
O=C(Nc1ccccc1F)c1ccc(CNS(=O)(=O)c2cccc(C(F)(F)F)c2)cc1	u	n	n
Cc1cc(C)n(Cc2ccc(Cl)cc2Cl)c(=O)c1S(=O)(=O)c1ccccc1	n	n	n
CCn1ccc(C(=O)NCCCN2CCCC2=O)n1	x	n	x
CCc1ccc(NC(=O)Cn2c3ncccc3c(=O)n2-c2ccc(C)c(C)c2)cc1	n	x	n
CCn1nc(C)c(NC(=O)/C=C/c2ccc(OC)c(COc3ccc(Cl)cc3Br)c2)c1C	n	n	n
O=C(Nc1nnc(-c2ccccc2SCc2ccccc2F)s1)Nc1ccccc1F	3.2µM	n	n
COC(=O)c1c(-n2c(C)cc(C=O)c2C)sc2c1CCCC2	7.9µM	n	n
COC(=O)NNC(=O)COc1cc(C)c(Br)cc1C(C)C	n	n	n
COC(=O)c1sc2cc(C(F)(F)F)cnc2c1-c1ccccc1	n	n	n
CCOc1ccc([N+](=O)[O-])cc1CNC1CCCCCCC1	x	n	x
Cc1ccc(NC(=O)N2CC3CCCN3c3ccccc32)cc1Cl (stereo not given)	31.6µM	x	n
CC1CN(C(=O)c2cc(S(=O)(=O)N(C)c3ccc(F)cc3)ccc2Cl)CC(C)O1 (stereo not given)	x	n	x
O=C(COC(=O)c1c2c(nc3ccccc13)/C(=C\c1cccs1)CCC2)Nc1ccccc1	10µM	n	n
COc1ccc(CCN2C(=O)CC(NCCc3ccc(S(N)(=O)=O)cc3)C2=O)cc1OC (stereo not given)	n	n	n
SMILES	Cruzain noTriton	NS1 function inh	Cruzain Triton
Cc1nc(NC(=O)c2ccccc2)sc1-c1csc(Nc2cccc(Cl)c2)n1	10µM	n	n
O=C(OCC(=O)N1CCc2ccccc21)c1ccccc1F	x	n	x
COc1cc2c(cc1NC(=O)C(C)Sc1cccc[n+]1[O-])oc1ccccc12 (stereo not given)	u	n	n
Cc1ccc2c(CC(=O)Nc3ccc(S(=O)(=O)N4CCCCC4C)cc3)coc2c1C (stereo not given)	u	x	n
COc1ccc2c3c(cccc13)NN=C2C	x	n	x
COCCCNC(=O)c1nn(-c2ccc(C)cc2)c(=O)n(C)c1=O	n	x	n
C/C(=C/CCC(C)C1CCC2(C)C3CCC4C(C)(C)C(=O)CCC4(C)C3=CCC12C)C(=O)O (stereo not given)	x	n	x
C=CCNc1ncnc2c1[nH]c1ccccc12	u	n	u
O=C(Nc1ccc(F)cc1)c1sc2cc(C(F)(F)F)cnc2c1-c1cccs1	25µM	n	n
O=C(CNC(=O)c1cccc(F)c1)OCC(=O)N1CCCc2ccccc21	10µM	n	11.2µM
CCOc1ccc(S(=O)(=O)Nc2ccc3c(c2)c2c(n3S(=O)(=O)c3ccc(OCC)cc3)CCCC2=O)cc1	7.94µM	n	n
COc1ccc(C(=O)N(C)C(C)c2ccon2)cc1OC1CCN(C(C)C)CC1 (stereo not given)	x	n	x
CS(=O)(=O)N1CCN(c2ccccc2NC(=O)c2ccc(-c3ccc(Br)cc3)o2)CC1	25µM	n	n
O=C(O)c1sc2cc(C(F)(F)F)cnc2c1-c1ccccc1	16µM	n	u
O=C(NCCc1ccccc1)c1cc(-c2ccc(Cl)c(Cl)c2)on1	n	x	n
CCOc1ccc(S(=O)(=O)NCCC(=O)OCN2C(=O)c3ccccc3C2=O)cc1	n	n	n
CNC(=O)C1CC(=O)N(c2ccc(OCC(=O)N3CCCC3)cc2)C1 (stereo not given)	x	n	x
Cc1nc(NC(=O)c2ccccc2)sc1-c1csc(Nc2ccc(Cl)cc2Cl)n1	7.94µM	n	n
COc1cc(OC)c(NC(=O)c2c(C)oc3ncnc(N4CCCCC4)c23)cc1Cl	n	x	n
CCCCC(=O)Nc1ccc2c(c1)nc(CN1CCN(C(=O)OCC)CC1)n2C	x	n	x
C/C(=N\Nc1nc(-c2cc(C)ccc2C)cs1)c1cc2c(ccc3ccccc32)oc1=O	7.9µM	n	n
Cc1cccc(CCNC(=O)c2cc3c(s2)-c2c(C)cccc2OC3)c1	n	x	u
